Compound activity as filed in PubChem BioAssay.
ELG1 repair inh: ELG1-dependent DNA repair inhibition; HEK293T ELG1-luciferase reporter, luminescence, 16 h; DNA damage induced by 5-fluorouridine; Potency, µM (titrated, usually from 46.1 µM), for inactives: at the highest dose activity change, negative = inhibition, actives largely listed as inhibitors; 2.3% of 330,000 active; note: potency is the fitted concentration of half-maximal effect; nearly all actives have a fitted effect of over 55% in size
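Quantitative HTS, concentration-response format. 2,000 cells/well co-treated with 5-fluorouridine and compound, 16 hr in 5% CO2 at 37 °C; ONE-Glo luminescence read after 30 min.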
Coupling enz: coupling enzyme interference in Giardia aldolase counter-screen; activity change, negative = inhibition, % at 58.2 µM, hits read low; 0.67% of 290,000 active; coupling enzyme system counterscreen, AmpLite Red fluorescence; in the data active = activity change below about -30%
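Coupling enzymes only (glyceraldehyde-3-phosphate) + compound, at 57.5 uM final, 10 min RT; add substrate/coupling/AmpLite Red mix, 20 min RT; fluorescence ex 525/em 598 nm. Actives flag coupling-system interference.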
Gal4-VP16 FLuc: Gal4-VP16 reporter inhibition counter-screen; 3.5% of 310,000 active; Potency, µM (titrated, usually from 53.6 µM), inactives show at the top dose activity, negative = inhibition, usual class: inhibitors; Drosophila S2 Gal4-VP16 UAS-luciferase, luminescence, 20 h;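 note: Gal4-VP16 expression switched on by copper sulfate through the metallothionein promoter; potency is the fitted concentration of half-maximal effect; nearly all actives have a fitted effect of over 50% in size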
RORgamma inh: ROR gamma (mouse) transcription inhibition; Drosophila S2 Gal4-RORgamma UAS-luciferase reporter, 20 h; Potency, µM (doses to about 53.6 µM), for inactives: at the highest dose activity change, negative = inhibition, actives largely listed as inhibitors; 5.4% of 310,000 active; P51450; note: potency is the fitted concentration of half-maximal effect; nearly all actives have a fitted effect of over 60% in size
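In this cell-based reporter format, copper sulfate (700 uM final) drives Gal4–ROR gamma fusion expression from a metallothionein promoter in Drosophila Schneider cells; compounds preincubated 1 hr, reporter read after 20 hr at ambient temperature.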
TSHR antagonist: antagonists of human thyroid stimulating hormone receptor; P16473; TSHR-expressing cells, TSH-stimulated cAMP HTRF, 2 h; hits give low values; activity change, negative = inhibition, % at 11.5 µM; 0.2% of 330,000 active;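 active = activity change below a set negative limit, meaning inhibition stronger than a set level, cut at about -70% in these data; inconclusive = activity change between two set negative limits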
Target sequence (P16473 whole entry, looked up): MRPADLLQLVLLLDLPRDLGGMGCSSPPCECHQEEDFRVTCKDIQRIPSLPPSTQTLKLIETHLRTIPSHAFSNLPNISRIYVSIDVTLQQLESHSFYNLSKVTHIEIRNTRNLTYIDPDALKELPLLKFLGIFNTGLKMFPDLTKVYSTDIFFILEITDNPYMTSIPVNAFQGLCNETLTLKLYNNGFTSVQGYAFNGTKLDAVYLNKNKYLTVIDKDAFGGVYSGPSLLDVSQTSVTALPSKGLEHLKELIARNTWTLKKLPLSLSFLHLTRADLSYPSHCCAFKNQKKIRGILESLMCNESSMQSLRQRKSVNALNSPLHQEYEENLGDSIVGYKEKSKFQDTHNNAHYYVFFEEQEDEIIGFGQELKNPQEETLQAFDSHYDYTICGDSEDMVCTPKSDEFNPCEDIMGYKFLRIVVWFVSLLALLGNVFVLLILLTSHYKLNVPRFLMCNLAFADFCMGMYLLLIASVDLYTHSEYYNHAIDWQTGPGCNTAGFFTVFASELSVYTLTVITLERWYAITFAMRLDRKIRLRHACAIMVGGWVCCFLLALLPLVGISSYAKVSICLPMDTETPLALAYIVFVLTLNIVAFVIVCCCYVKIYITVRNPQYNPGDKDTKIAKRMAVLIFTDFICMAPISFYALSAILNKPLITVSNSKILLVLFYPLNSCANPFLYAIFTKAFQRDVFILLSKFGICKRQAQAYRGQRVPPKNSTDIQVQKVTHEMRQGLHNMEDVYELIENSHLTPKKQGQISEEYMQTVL
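TSHR-expressing cells, 200/well, pre-treated with compound, then stimulated with EC80 TSH (4nM final) for 2 hours at 37 deg C. cAMP measured by competitive HTRF: anti-cAMP cryptate antibody in lysis buffer plus cAMP-d2, read after 30 minutes at room temperature.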
Numbers without * were called inactive; [ ] = another dose, or the depositor's remark. Rows were chosen to be rich in hits. Some 8% of all compounds tested hit in one or more screens of this group. Unless noted, calls come from the whole dose curve; as a rule, active = well fitted curve in the direction sought with a large enough effect; inconclusive = small, poorly fitted or top-dose-only effect, or another doubt; inactive = no such curve, though single readings can be large; an effect the other way counts as inactive or inconclusive. % is set by controls: 0 for no effect and ±100 for the full control effect.

Cc1cccc(NC(=O)/C=C/c2cccs2)n1 was read as ELG1 repair inh inconclusive, Coupling enz -10.3, Gal4-VP16 FLuc 22.4µM*, RORgamma inh inconclusive and TSHR antagonist 39.9.
`COc1ccc(NC2CCCN(C(=O)C3(C)CCCCC3)C2)cc1` (stereo unspecified) gave ELG1 repair inh 1.5%, Coupling enz 1.4, Gal4-VP16 FLuc 1.2%, RORgamma inh -14.8% and TSHR antagonist -3.3.
For COc1ccc(CNc2ncncc2-c2c(C)noc2C)c(OC)c1 the results were Coupling enz 1.6, Gal4-VP16 FLuc -4.8% and RORgamma inh -21.2%.
Screening CCOc1ccc(C2C(C#N)=C(N)SC(N)=C2C#N)c(OCC)c1 returned ELG1 repair inh 5.5%, Coupling enz -37.0*, Gal4-VP16 FLuc inconclusive, RORgamma inh 12.6µM* and TSHR antagonist -2.4.
Screening COc1ccc(NC(=O)c2cnc(C)cn2)c2ncccc12 returned ELG1 repair inh 7.1%, Coupling enz 1.1, Gal4-VP16 FLuc 0.562µM*, RORgamma inh 0.316µM* and TSHR antagonist -0.9.
`Cc1ccc(CS(=O)(=O)c2ccc(C(=O)N3CCN(c4ccccn4)CC3)cc2[N+](=O)[O-])cc1` gave ELG1 repair inh 14.6µM*, Coupling enz -6.9, Gal4-VP16 FLuc inconclusive, RORgamma inh -8.8% and TSHR antagonist -14.8.
Screening N=c1c2c(ncn1Cc1ccco1)Oc1ccc3ccccc3c1C2c1ccccc1 (stereo unspecified) returned ELG1 repair inh 14.6µM*, Coupling enz -0.5, Gal4-VP16 FLuc -16.0%, RORgamma inh -27.5% and TSHR antagonist -18.0.
`O=C(Nc1ccccc1C(F)(F)F)N1CCCCCC1` gave ELG1 repair inh inconclusive, Coupling enz 5.3, Gal4-VP16 FLuc 19.2%, RORgamma inh 24.1% and TSHR antagonist 20.5.
Screening O=C(Nc1nccs1)c1cccc(NC(=O)c2ccco2)c1 returned ELG1 repair inh 23.1µM*, Coupling enz -5.2, Gal4-VP16 FLuc -6.6%, RORgamma inh inconclusive and TSHR antagonist 4.9.
Screening COc1cc(OC)c(C(=O)OCC(=O)NC23CC4CC(CC(C4)C2)C3)cc1OC returned ELG1 repair inh -2.9% and TSHR antagonist 7.5.
For CCc1nnc(NC(=O)CSc2nnc(COc3ccccc3)n2-c2ccc(C)cc2)s1 the results were ELG1 repair inh 8.9%, Coupling enz 1.9, Gal4-VP16 FLuc 2.7%, RORgamma inh 3.2% and TSHR antagonist -9.3.
COc1ccc(Cl)cc1/C=C/c1ccc2cccc(O)c2n1 was read as ELG1 repair inh inconclusive, Coupling enz -7.2, Gal4-VP16 FLuc 0.794µM*, RORgamma inh 0.891µM* and TSHR antagonist -4.9.
Cc1ncc(CO)c(/C=N/NC(=O)c2ccc(Br)cc2)c1O was read as ELG1 repair inh inconclusive, Coupling enz 1.4, Gal4-VP16 FLuc inconclusive, RORgamma inh 11.2µM* and TSHR antagonist -2.4.
CCCN1Cc2cccc(C(=O)N3CCN(c4cc(Cl)ccc4C)CC3)c2C1=O was read as ELG1 repair inh 20.6µM*, Coupling enz 3.5, Gal4-VP16 FLuc inconclusive, RORgamma inh 6.6% and TSHR antagonist 33.0.
`COc1ccc(NC(=O)CN2C(=O)NC(C)(c3ccccc3)C2=O)cc1Cl` (stereo unspecified) gave ELG1 repair inh 3.8%, Coupling enz 0.8, Gal4-VP16 FLuc -4.7%, RORgamma inh 9.7% and TSHR antagonist 18.0.
For N#Cc1c(F)cccc1N1CCN(Cc2ccc3c(c2)OCO3)CC1 the results were ELG1 repair inh inconclusive, Coupling enz -0.2, Gal4-VP16 FLuc -20.3%, RORgamma inh 39.0% and TSHR antagonist -89.8*.
`CCN(c1ccccc1)S(=O)(=O)c1cc2c3c(c1)CCN3C(=O)CC2` gave ELG1 repair inh 5.9%.
Screening Cc1ccccc1C(=O)NNC(=O)C(=O)Nc1cccc(Cl)c1C returned ELG1 repair inh inconclusive, Coupling enz 3.3, Gal4-VP16 FLuc inconclusive, RORgamma inh 31.7% and TSHR antagonist 10.4.
CC(C)CC(=O)NNC(=S)Nc1ccc(S(N)(=O)=O)cc1 was read as ELG1 repair inh 9.9%, Coupling enz -0.4, Gal4-VP16 FLuc -3.0%[10 µM], RORgamma inh 17.8µM* and TSHR antagonist 7.2.
Screening COc1ccccc1OCC(=O)O returned ELG1 repair inh -2.2%, Coupling enz 3.1, Gal4-VP16 FLuc -6.0%, RORgamma inh 0.6% and TSHR antagonist -8.8.
Screening COc1ccc(-c2cc(C(F)(F)F)nc(SCC(=O)N3CCOCC3)n2)cc1OC returned ELG1 repair inh 8.2µM*, Coupling enz 0.3, Gal4-VP16 FLuc -17.6%, RORgamma inh inconclusive and TSHR antagonist 10.4.
Screening CCOc1ccc(NC(=O)Nc2ccc3c(c2)N(C)C(=O)CS3)cc1 returned ELG1 repair inh inconclusive, Coupling enz -3.0, Gal4-VP16 FLuc -6.8%, RORgamma inh 25.9% and TSHR antagonist -37.6.
`S=C(NCc1ccccc1)N1CCn2cccc2C1c1cccnc1` (stereo unspecified) gave ELG1 repair inh inconclusive, Coupling enz 0.2, Gal4-VP16 FLuc -16.4%, RORgamma inh 17.0% and TSHR antagonist -9.7.
For CC(=O)c1ccc(-c2cc(C3C4C=CCC(C)C4C(=O)N3Cc3ccccc3)ccc2F)cc1 (stereo unspecified) the results were Coupling enz -1.2, Gal4-VP16 FLuc 2.4% and RORgamma inh -16.3%.
Screening O=C(C1CCC1)N(CCc1ccccc1)Cc1nc2ccccc2c(=O)[nH]1 returned ELG1 repair inh -0.1%, Coupling enz 1.1, Gal4-VP16 FLuc 7.94µM*, RORgamma inh 1.78µM* and TSHR antagonist -2.3.
CN(C)S(=O)(=O)c1ccc(Cl)c(C(=O)Nc2ccc(S(=O)(=O)N3CCOCC3)cc2)c1 was read as ELG1 repair inh 16.4µM*, Coupling enz 2.6, Gal4-VP16 FLuc -5.5%, RORgamma inh 0.0% and TSHR antagonist 2.5.
Screening Cc1onc(-c2ccccc2Cl)c1C(=O)N(C)CC(=O)Nc1ccc(F)c(F)c1F returned ELG1 repair inh 1.3% and TSHR antagonist -3.2.
`CCCn1c(NC(=O)C2CCN(C(=O)c3ccc(F)cc3)CC2)nc2ccccc21` gave ELG1 repair inh inconclusive, Gal4-VP16 FLuc 8.91µM*, RORgamma inh 7.08µM* and TSHR antagonist -5.3.
`CC(C)CNC(=S)Nc1ccc(Oc2ccccc2)cc1` gave ELG1 repair inh -0.5%, Coupling enz 7.4, Gal4-VP16 FLuc 3.98µM*, RORgamma inh 3.55µM* and TSHR antagonist -19.3.
O=C(O)COc1cccc2c1CCC=C2CCO/N=C(\c1ccccc1)c1cccnc1 was read as Coupling enz 12.2, Gal4-VP16 FLuc 1.2% and RORgamma inh 2.7%.
